Assay results reported in PubChem BioAssay (NCATS).
Results filed as inconclusive are left out. Entries that show only a call come without a potency. Activity calls are given as the source filed them. The call rests on the fitted dose curve; in most records, active means well fitted curve in the direction sought with a large enough effect in the repeat runs; inconclusive means weak or mixed curves; inactive means no such curve, though single readings can be large; an effect the other way counts as inactive or inconclusive.
Potency means the concentration at half of the fitted maximal effect.

Each compound was assayed against Cytochrome P450 2D6 (Homo sapiens) (UniProt P10635) (assay: Cytochrome P450 family 2 subfamily D member 6 (CYP2D6) small molecule antagonists: luciferase biochemical (cell-free) qHTS assay (AID 1645840; further: nearly all actives have a fitted effect of over 55% in size)). Conditions: P450-Glo CYP2D6 enzyme, luciferin luminescence, 1 h; series mostly up to 57.4 µM.
Chain of Cytochrome P450 2D6 (Homo sapiens) (P10635 whole entry, looked up): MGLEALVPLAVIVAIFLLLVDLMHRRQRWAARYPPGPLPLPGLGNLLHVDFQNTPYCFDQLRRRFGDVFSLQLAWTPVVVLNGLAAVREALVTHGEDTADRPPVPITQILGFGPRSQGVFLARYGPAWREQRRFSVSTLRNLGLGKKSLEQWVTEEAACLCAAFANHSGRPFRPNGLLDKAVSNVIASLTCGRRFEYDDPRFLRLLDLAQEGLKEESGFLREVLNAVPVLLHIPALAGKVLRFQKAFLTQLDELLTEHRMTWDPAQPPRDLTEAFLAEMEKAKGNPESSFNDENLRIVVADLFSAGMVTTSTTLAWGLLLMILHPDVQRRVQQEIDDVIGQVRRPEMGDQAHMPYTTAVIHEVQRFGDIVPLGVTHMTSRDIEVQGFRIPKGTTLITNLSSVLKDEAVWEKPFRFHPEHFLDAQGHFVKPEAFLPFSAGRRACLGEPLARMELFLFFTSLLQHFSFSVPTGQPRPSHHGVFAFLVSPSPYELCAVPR
How it was run: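 P450-Glo luminescent screen: recombinant CYP2D6 enzyme–proluciferin substrate mix preincubated with compound 10 min at room temperature, then NADPH regeneration added for 1 h at room temperature. Detection reagent added for 20 min; luciferin light read as relative luminescence units.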
For `Cc1[nH]cnc1C[C@H]1CCc2c(C)c3ccccc3n2C1=O`, the Potency was 0.301 µM (active).
`NCC1CCN(c2nccc(-c3ccc4ccccc4c3)n2)CC1` was tested, and the Potency was 9.52 µM (active).
With `COc1ccccc1N1CCN(CC[C@@](C)(C(=O)C2CCCCC2)c2ccccc2)CC1` the Potency was 12 µM (active).
`Oc1ccc(-c2cnc3ccc(NCc4ccco4)nn23)cc1` was tested, and the Potency was 1.69 µM (active).
For `Cc1[nH]c(/C=C2\C(=O)Nc3cc(-c4ccccc4)ccc32)c(C)c1CCC(=O)O`, the Potency was “inactive”.
In the case of `NS(=O)(=O)c1ccc(N2CCN(CC[C@@H]3OCCc4ccccc43)CC2)cc1`, the Potency is reported as 23.9 µM (active).

These compounds were tested against Cytochrome P450 3A4 (Homo sapiens) (UniProt P08684) (assay: Cytochrome P450 family 3 subfamily A member 4 (CYP3A4) small molecule antagonists: luciferase qHTS assay (AID 1645841; further: nearly all actives have a fitted effect of over 45% in size)). Conditions: P450-Glo CYP3A4 enzyme assay, luciferin luminescence; series mostly up to 57.4 µM.
Chain of Cytochrome P450 3A4 (Homo sapiens) (P08684 whole entry, looked up): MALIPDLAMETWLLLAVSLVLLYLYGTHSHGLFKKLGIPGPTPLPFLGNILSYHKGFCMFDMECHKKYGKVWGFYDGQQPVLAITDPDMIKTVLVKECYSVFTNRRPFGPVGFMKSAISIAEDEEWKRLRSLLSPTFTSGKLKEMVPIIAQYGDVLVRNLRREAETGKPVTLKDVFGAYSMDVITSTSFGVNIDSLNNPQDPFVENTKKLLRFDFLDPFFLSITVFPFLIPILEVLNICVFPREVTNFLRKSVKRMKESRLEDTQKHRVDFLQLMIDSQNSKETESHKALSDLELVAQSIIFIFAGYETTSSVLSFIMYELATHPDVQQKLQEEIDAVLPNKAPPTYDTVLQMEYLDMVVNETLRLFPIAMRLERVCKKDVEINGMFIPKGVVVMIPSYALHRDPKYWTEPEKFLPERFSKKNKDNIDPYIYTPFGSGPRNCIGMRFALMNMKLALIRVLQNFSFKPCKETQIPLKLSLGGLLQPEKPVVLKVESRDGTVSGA
How it was run: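 P450-Glo CYP3A4 enzyme with proluciferin substrate was preincubated with DMSO-dissolved compounds for 10 min at room temperature. NADPH regeneration solution started a 1 h reaction. Detection reagent stopped it, and luminescence was read after 20 min.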
For `CC1(C)Oc2ncnc(N)c2N=C1c1ccc(C23CCC(CC(=O)O)(CC2)CC3)cc1`, the Potency was “inactive”.
In the case of `O=c1[nH]c([C@@H]2CCCN2)nc2c1oc1ccc(Cl)cc12`, the Potency is reported as “inactive”.
`O=C(NCc1ccccc1)c1ccc2c(=O)n(-c3cccc(C(F)(F)F)c3)c(=S)[nH]c2c1` was tested, and the Potency was “inactive”.
With `Fc1ccc(CN2CCC(Nc3ccc(C(F)(F)F)nn3)CC2)cc1F` the Potency was “inactive”.
`O=C(CN1C2=NCCN2c2ccccc21)c1ccc(-c2ccccc2)cc1` was tested, and the Potency was “inactive”.
`CNC(=O)c1ccc2c(c1)CCO[C@H]2CCN1CCN(c2ccc(OC)cc2)CC1` was tested, and the Potency was “inactive”.
`O=C(NC1CCC1)c1ccc(C#Cc2cccc(F)c2)nc1` was tested, and the Potency was “inactive”.
For `Nc1nc(O)c(C2=C3C(=Nc4ccccc43)C(=O)NCC2)[nH]1`, the Potency was “inactive”.
In the case of `CCOc1cn(-c2ccc(F)cc2C)nc1C(=O)Nc1ccc(Oc2ccnc3cc(OC)c(OC)cc23)c(F)c1`, the Potency is reported as “inactive”.
In the case of `COC(=O)c1ccc2c(c1)nc(NC(=O)c1ccccc1)n2CCCc1ccccc1`, the Potency is reported as “inactive”.
For `CCN1CCC[C@@H]1CNC(=O)c1ccc2c(c1)NC(=O)c1cccc(C)c1S2`, the Potency was “inactive”.
For `COc1ccccc1N1CCN(CC[C@@](C)(C(=O)C2CCCCC2)c2ccccc2)CC1`, the Potency was 6.01 µM (active).
`NS(=O)(=O)c1ccc(N2CCN(CC[C@@H]3OCCc4ccccc43)CC2)cc1` was tested, and the Potency was “inactive”.
